This is a sample that favours compounds with a hit; in the whole collection about 7.5% have one here.
SMN2 splice up – qHTS Assay for Enhancers of SMN2 Splice Variant Expression; AID 1458, 2008; 210,000 tested, 2.8% active; HEK293 SMN2-luciferase splicing reporter, luminescence, 30-36 h; Potency, µM (titrated, usually from 46.1 µM), without a hit: at the top dose activity change, positive = activation, most hits filed as activators; also: % of control where 0% means no effect; nearly all actives have a fitted effect of over 55% in size
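HEK293 cells carry an SMN2 minigene-luciferase reporter in which exon 7 inclusion puts luciferase in frame. Cells were seeded at 2000 cells/well, attached for 10-12 hours, then exposed to compounds for 30-36 hours at 37C before ONE-Glo luminescence.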
Luc counter – Counterscreen for Luciferase (Kinase-Glo TM) Inhibition. Luciferin 4-monooxygenase (Photuris pensylvanica), Q27757. Kinase-Glo luciferase, ATP luminescence, 8 min. Potency, µM (doses to about 38.3 µM), for inactives: top-dose activity change, negative = inhibition, hits mostly inhibitors. 200,000 tested, 0.28% active; also: % is scaled to controls: 0 for no effect and ±100 for the full control effect; nearly all actives have a fitted effect of over 60% in size
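Luminescence was the read-out, taken after 8-minute incubation at ambient temperature. Luciferase turned over luciferin with 10 uM ATP in imidazole pH 7.2 buffer containing KCl, MgCl2, Tween 20 and BSA.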
NPC1 promoter act – qHTS Assay for NPC1 Promoter Activators. Potency, µM (series often up to 9.22 µM), inactives show at the highest dose activation, actives largely listed as activators. 320,000 tested, 2.4% active. AID 485313, 2010. Huh7 NPC1 promoter luciferase reporter, 24 h; also: % of control where 0% means no effect; nearly all actives have a fitted effect of over 60% in size
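Huh7 reporter cells (NPC1 promoter driving luciferase) are dosed with compound for 24 h at 37 °C, 5% CO2; luciferase detection reagent is then added and luminescence measured after 10 min at ambient temperature.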
ELG1 genotox – qHTS screen for small molecules that induce genotoxicity in human embryonic kidney (HEK293T) cells expressing luciferase-tagged ELG1. HEK293T ELG1-luciferase reporter, luminescence, 16 h. Potency, µM (highest dose often 46 µM), for inactives: at the top dose activity change, positive = activation, most hits filed as activators. 330,000 tested, 1.3% active. AID 504466, 2011; also: % of control where 0% means no effect; nearly all actives have a fitted effect of over 60% in size
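Reporter readout depends on ELG1 protein level, which increases with genetic stress. After 16 hr compound exposure at 37 °C, luciferase activity was quantified using ONE-Glo.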
Rab9 prom act – qHTS Assay for Rab9 Promoter Activators; Potency, µM (doses to about 9.22 µM), for inactives: at the highest dose activation, negative = inhibition, actives largely listed as activators; AID 485297, 2010; Huh7 Rab9 promoter-luciferase reporter, luminescence, 24 h; 320,000 tested, 2.8% active; also: % of control where 0% means no effect; nearly all actives have a fitted effect of over 60% in size
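Huh7 cells stably carrying a Rab9 promoter-luciferase reporter, 1500 cells per well in OP-MEM I with 10% FBS, treated with compound 24 hours at 37C. Luciferase activity read by luminescence after 10 minutes with Amplite reagent.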
FLuc modulator – qHTS profiling assay for firefly luciferase inhibitor/activator using purifed enzyme and Km concentrations of substrates (counterscreen for miR-21 project) | Luciferin 4-monooxygenase (Photinus pyralis), P08659 | 360,000 tested, 6.9% active | purified FLuc, Km substrates, luminescence inhibition | AID 588342, 2011 | Potency, µM (top dose mostly 57.5 µM), inactives show top-dose activity change, negative = inhibition, usual class: inhibitors;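 also: plate controls were vehicle for no effect and reference inhibitor for full effect; nearly all actives have a fitted effect of over 55% in size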
Target sequence (P08659 whole entry, looked up): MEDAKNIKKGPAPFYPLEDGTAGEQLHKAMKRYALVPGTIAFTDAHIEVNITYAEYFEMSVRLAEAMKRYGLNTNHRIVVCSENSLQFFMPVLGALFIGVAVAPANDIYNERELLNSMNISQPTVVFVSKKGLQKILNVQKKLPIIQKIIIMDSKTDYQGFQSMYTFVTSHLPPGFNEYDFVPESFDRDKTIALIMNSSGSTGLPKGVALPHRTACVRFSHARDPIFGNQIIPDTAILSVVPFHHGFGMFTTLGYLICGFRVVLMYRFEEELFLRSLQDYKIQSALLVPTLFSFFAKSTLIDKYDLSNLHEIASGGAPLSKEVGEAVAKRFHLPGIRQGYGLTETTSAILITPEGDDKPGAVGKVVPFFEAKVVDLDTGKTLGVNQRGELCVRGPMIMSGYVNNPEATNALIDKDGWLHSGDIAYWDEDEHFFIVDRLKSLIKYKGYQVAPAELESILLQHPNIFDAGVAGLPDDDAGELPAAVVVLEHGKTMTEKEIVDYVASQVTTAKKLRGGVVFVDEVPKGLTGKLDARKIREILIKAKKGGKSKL
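Biochemical qHTS of compounds, final roughly 60 µM downward over six points, against 10 nM purified firefly luciferase using Km concentrations of substrates (10 uM D-luciferin, 10 uM ATP) in Tris acetate pH 7.5 buffer; luminescence output.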
* marks the source's active call; other numbers are inactive results; u = inconclusive; x = no result shown; [ ] = dose if it differs, or a comment. Calls follow the shape of the dose curve; as a rule, active = well fitted curve in the direction sought with a large enough effect; inconclusive = small, poorly fitted or top-dose-only effect, or another doubt; inactive = no such curve, though single readings can be large; an effect the other way counts as inactive or inconclusive. Potency is read from the fitted curve at half-maximal effect.

SMILES	SMN2 splice up	Luc counter	NPC1 promoter act	ELG1 genotox	Rab9 prom act	FLuc modulator
Cc1c(-c2nc(N)nc(Nc3ccccc3F)n2)oc2ccccc12	11µM*	-4%	1.6µM*	4µM*	0.89µM*	3µM*
CN1CCc2nc(NC(=O)c3cccc(S(=O)(=O)N4CCc5ccccc54)c3)sc2C1	6%	1%	0%	3%	-3%	-11%
CCCn1c(=O)n(-c2ccccc2)c(=O)c2sc3ccccc3c21	-18%	x	x	x	x	-2%
Cc1c(C)c(C)c2[nH]c(-c3ccc4c(c3)OCO4)nc2c1C	x	x	19%	-10%	17%	4.8µM*
CC(C)c1ccc(-c2nnc(N)s2)cc1	14µM*	-5%	3.2µM*	18µM*	2.2µM*	1.9µM*
COc1ccccc1/C=N/N1C(=O)c2cccc3cccc(c23)C1=O	18%	1%	-3%	0%	-3%	0%
O=C(Nc1ccc(F)c(Cl)c1)c1ccccc1	x	x	3.2µM*	12µM*	1.8µM*	11µM*
Clc1cccc(-n2ncc3c(Nc4ccc5c(c4)OCCO5)ncnc32)c1	x	x	x	x	x	13µM*
COC(=O)C1=NN(C(=O)c2cccc(Br)c2)C(O)(c2ccc(Cl)cc2)C1 (stereo not drawn)	x	x	-1%	4%	-4%	11µM*
O=C(CSc1cn(CC(=O)N2CCOCC2)c2ccccc12)N1CCOCC1	x	x	2%	1%	0%	-2%
O=S(=O)(Cc1noc(-c2ccccc2Cl)n1)c1ccccn1	x	x	1.6µM*	u	1.4µM*	11µM*
COC(=O)COc1coc(CN2CCN(c3cccc(Cl)c3)CC2)cc1=O	x	x	8%	7%	-7%	0%
C/C(=N\Nc1nc(-c2ccccc2O)nc2ccccc12)c1ccccc1	x	-7%	15%	0%	17%	u
O=C(COC(=O)c1cccs1)NC1CCCC1	x	x	-3%	7%	-4%	u
Cc1ccc(N/N=C(\C#N)C(=N)N2CCCCCC2)cc1	2.2µM*	-1%	0.5µM*	1.8µM*	0.79µM*	2.7µM*
CC(C)(C)OC(=O)N1CCC(c2c(C(=O)NCc3cccs3)cnn2-c2cccc(F)c2)CC1	x	x	x	x	x	6%
COc1ccccc1C1=NOC(C)(c2nnc(Cc3ccccc3)o2)C1 (stereo not drawn)	x	x	-1%	-6%	-8%	2%
O=C(O)c1ccc(N/N=C/c2cc(Br)cs2)cc1	x	x	0.089µM*	u	0.1µM*	0.24µM*
O=C(/C=C/c1ccccc1)Nc1ccc2c(c1)OCCO2	1.1µM*	-13%	0.5µM*	u	0.45µM*	0.21µM*
CSc1ccc(/C=N/NC(=O)c2ccc(C)c(C)c2)cc1	11%	-6%	2%	6%	-1%	19µM*
O=C(NC(=S)Nc1cccnc1)c1cc2ccccc2o1	x	-11%	22%	u	26%	6.7µM*
CCc1ccc(Nc2nnc(SCC(=O)N(C)C3CCS(=O)(=O)C3)s2)cc1 (stereo not drawn)	x	x	3.5µM*	u	u	0.43µM*
Cc1ccc(N(Cc2cccs2)C(=O)c2ccc(OC(C)C)cc2)cc1	x	x	x	x	x	-17%
O=C(Cc1ccccc1)Nc1cccc([N+](=O)[O-])c1	-23%	4%	-4%	0%	-2%	2%
O=C(OCC(=O)N1CCC(Cc2ccccc2)CC1)c1ccccc1	-6%	-5%	-14%	6%	u	12µM*
Cc1ccc(NC(=O)c2cccc(NC(=O)CCC(=O)O)c2)cc1C	-5%	-3%	-3%	3%	5%	8.5µM*
Cc1cccc(-c2nnc(-c3cccc(NC(=O)Cc4cccs4)c3)o2)c1	27%	7%	2%	0%	-2%	12µM*
Cc1ccc(C2Nc3ccccc3-c3nc4ccccc4n32)o1 (stereo not drawn)	11µM*	-7%	u	u	u	11µM*
Nc1nc(-c2cccc(F)c2)cs1	x	-6%	-1%	2%	-1%	-9%
